# Results reported in PubChem BioAssay AID1851 (National Center for Advancing Translational Sciences (NCATS), 2009).
# The whole screen tested about 16,000 compounds, of which about 5,100 (32%) were called active. Roughly 25% stayed inconclusive and do not appear here. Some of the results follow. Values without a mark were called inactive. The call rests on the fitted dose curve; in most records, active means well fitted curve in the direction sought with a large enough effect; inconclusive means small, poorly fitted or top-dose-only effect, or effect the other way; inactive means no such curve, though single readings can be large or run the other way.
# Biological target: Cytochrome P450 3A4 (Homo sapiens) (UniProt P08684)
# Sequence (P08684 whole entry, looked up): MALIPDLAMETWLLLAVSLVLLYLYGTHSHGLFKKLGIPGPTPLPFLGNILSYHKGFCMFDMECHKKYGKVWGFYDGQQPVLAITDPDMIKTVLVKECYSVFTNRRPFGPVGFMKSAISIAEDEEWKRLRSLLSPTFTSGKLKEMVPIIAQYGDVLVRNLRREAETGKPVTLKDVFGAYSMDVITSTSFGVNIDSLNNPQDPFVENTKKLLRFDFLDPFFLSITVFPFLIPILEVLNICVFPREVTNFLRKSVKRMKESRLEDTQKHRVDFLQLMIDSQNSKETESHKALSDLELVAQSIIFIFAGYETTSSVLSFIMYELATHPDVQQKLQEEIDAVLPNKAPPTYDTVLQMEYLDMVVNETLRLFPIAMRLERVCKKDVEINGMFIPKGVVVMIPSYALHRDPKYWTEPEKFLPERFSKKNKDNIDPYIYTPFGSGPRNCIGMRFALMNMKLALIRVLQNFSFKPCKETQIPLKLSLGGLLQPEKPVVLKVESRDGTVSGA
# Experiment: Cytochrome panel assay with activity outcomes
# Details: recombinant CYP, pro-luciferin dealkylation, luminescence, p450-cyp3a4; series mostly up to 57.1 µM; activity, negative = inhibition: at the top concentration
# On the % scale 0 is the no-effect control and ±100 the full control effect.
SMILES,"activity, negative = inhibition",AC50
COc1cc2c(cc1O)C[C@@H]1c3c(cc(O)c(OC)c3-2)CCN1C,-12.7% [at 11.4 µM],–
O=c1ccc2[nH]cc(C3=CCNCC3)c2[nH]1,-11.9%,–
O=C(Oc1ccc([N+](=O)[O-])cc1)N1CCC(N2CCCCC2)CC1,-28.2%,–
CC(C)C[C@H]1C(=O)N2CCC[C@@H]2[C@@]2(O)O[C@](NC(=O)[C@@H]3C=C4c5cccc6[nH]cc(c56)C[C@@H]4N(C)C3)(C(C)C)C(=O)N12,–,2 µM (active)
CC(C)CC(=O)C[C@H](O)C(Cl)(Cl)Cl,1.61% [at 11.4 µM],–
CC(C)[C@@H](C)/C=C\[C@@H](C)[C@@H]1CC[C@H]2C3=CC=C4C[C@@H](O)CC[C@]4(C)[C@H]3CC[C@]21C,10.4% [at 11.4 µM],–
CCCN1CCc2cc(O)cc3c2[C@H]1Cc1ccc(O)c(O)c1-3,-22.6%,–
CC1=NN(c2ccc(S(=O)(=O)O)cc2C)C(=[OH+])[C@H]1N=Nc1cc(S(=O)(=O)O)ccc1C(=O)O.O.[Cr],12.6% [at 11.4 µM],–
Cc1cccc([C@H](C)c2cnc[nH]2)c1C,–,0.158 µM (active)
c1csc(CN2CC3(CCNCC3)C2)n1,-12.1%,–
O=C(O)CP(=O)(O)c1ccc(Cl)cc1,8.85%,–
COc1ccc(Cn2c(N)c(C(=O)NCc3ccco3)c3nc4ccccc4nc32)cc1,–,11.2 µM (active)
Cc1nc2ccccc2cc1C[N+]12CN3CN(CN(C3)C1)C2,-6.46% [at 11.4 µM],–
c1ccc2c(c1)[I+]c1ccccc1-2,–,3.16 µM (active)
CCNC(=O)[C@@H]1O[C@@H](n2cnc3c(N)ncnc32)[C@@H](O)[C@H]1O,inactive,–
O=C(O)[C@H]1C[C@@H]1[C@H](NP(=O)(c1ccccc1)c1ccccc1)c1ccccc1,-25.2%,–
O=[N+]([O-])O[C@H]1CO[C@H]2[C@H]1OC[C@@H]2O[N+](=O)[O-],-2.14% [at 25.6 µM],–
c1ccc(CN2CCC3(CCNCC3)CC2)cc1,-7.57%,–
OC(c1ccccc1)(c1ccccc1)C1CCNCC1,-16.4% [at 25.6 µM],–
O=c1oc(Cl)c(Cl)c2ccccc12,6.83%,–
C[C@H](N)[C@@H](O)c1ccccc1,0.449% [at 25.6 µM],–
O=C(C1CC(=O)N(C2CCCC2)C1)N1CCC2(CC1)OCCO2 (configuration not stated),-7.38%,–
Cc1nc2sccc2c(=O)n1-c1ccccc1Cl,4.91% [at 2.29 µM],–
ClCCNc1nc2ccc(Cl)cc2[nH]1,inactive,–

SMILES,"activity, negative = inhibition",AC50
OC(Cn1c2ccccc2c2ccccc21)C[n+]1ccccc1 (configuration not stated),-1.96% [at 2.29 µM],–
C[N+]1([O-])[C@H]2CC[C@H]1CC(OC(=O)[C@@H](CO)c1ccccc1)C2 (some centres not stated),-2.26% [at 11.4 µM],–
CC(=NCc1ccco1)c1c(O)n(-c2ccccc2)c(=O)[nH]c1=O,11.3%,–
CC(C)c1ccc2c(c1)c(SC(C)(C)C)c(CC(C)(C)C(=O)O)n2Cc1ccc(Cl)cc1,–,20 µM (active)
CCCC(=O)Nc1ccc(N2CCN(CC)CC2)c(Cl)c1,-2.29%,–
Ic1cncc(OC[C@@H]2CCN2)c1,-28.9%,–
O=C(c1ccncc1)N1CCC2(CC1)CN(Cc1ccccc1)C2,–,20 µM (active)
C(=C/c1ccccc1)/CN1CCN(CCOC(c2ccccc2)c2ccccc2)CC1,-20.7%,–
C=Cn1ccnc1P(=S)(c1nccn1C=C)C1CCCCC1,–,1.26 µM (active)
CCCCn1c(O)c(C(CC)=Nc2ccc(OC)cc2OC)c(=O)[nH]c1=O,–,7.94 µM (active)
O=C(O)[C@H]1[C@H](C(=O)O)[C@H]2CC[C@@H]1O2,-5.34%,–
OC1(c2ccc(F)cc2)CCNC1 (configuration not stated),-2.52%,–
O=C(Nc1ccccc1)N1CCCC2(CCN(C(=O)Oc3ccccc3)CC2)C1,–,15.8 µM (active)
CN(N=O)c1cc(O)ccc1O,-16.5%,–
O=C(O)CS(=O)(=O)C(c1ccccc1)c1ccccc1,2.64% [at 11.4 µM],–
O=S1(=O)N(CCN2CC=C(c3c[nH]c4cc(F)ccc34)CC2)c2cccc3c2N1CCC3,–,5.01 µM (active)
[N-]=[N+]=CC(=O)CC[C@H](N)C(=O)O,-9.62% [at 11.4 µM],–
COc1ccc2cc1Oc1ccc(cc1)C[C@H]1c3cc(c(OC)cc3CCN1C)Oc1c(OC)c(OC)cc3c1[C@@H](C2)N(C)CC3,-2.4% [at 11.4 µM],–
O=C(O)c1cc[c]([Hg][S]c2ncnc3nc[nH]c23)cc1,-15.7% [at 11.4 µM],–
O=C1CS[C@@H](c2ccccc2Cl)c2cc(Cl)ccc2N1,-14.7%,–
O=C(CCCN1CCC(n2c(=O)[nH]c3ccccc32)CC1)c1ccc(F)cc1,-10.2% [at 25.6 µM],–
CN1CCc2cc3c(cc2[C@@H]1[C@@H]1OC(=O)c2c1ccc1c2OCO1)OCO3,–,0.794 µM (active)
C=CCn1c(O)c(C(CC)=NC2CC2)c(=O)[nH]c1=O,-14.9% [at 2.29 µM],–
